NS1 function inh – influenza NS1 inhibition. AID 2326. 270,000 tested, 0.4% active. Potency, µM (top dose mostly 46.1 µM); calls by dose curve; note: actives are rising curves; nearly all actives have a fitted effect of over 50% in size
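Read-out: OD600 growth recovery of NS1-expressing budding yeast. Cells grown overnight at 30C in -URA glucose medium, washed, resuspended and diluted 1:100 in 2% galactose assay medium, pH 6.0. Same strain lacking NS1 served as positive control.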
LmPK inhibitor – LmPK (Leishmania mexicana) enzyme inhibition | Q27686 | purified LmPK, Kinase-Glo ATP luminescence, 1 h | Potency, µM (top dose mostly 57.5 µM), hits mostly inhibitors | 290,000 tested, 0.37% active | AID 1721
Target sequence (Q27686 whole entry, looked up): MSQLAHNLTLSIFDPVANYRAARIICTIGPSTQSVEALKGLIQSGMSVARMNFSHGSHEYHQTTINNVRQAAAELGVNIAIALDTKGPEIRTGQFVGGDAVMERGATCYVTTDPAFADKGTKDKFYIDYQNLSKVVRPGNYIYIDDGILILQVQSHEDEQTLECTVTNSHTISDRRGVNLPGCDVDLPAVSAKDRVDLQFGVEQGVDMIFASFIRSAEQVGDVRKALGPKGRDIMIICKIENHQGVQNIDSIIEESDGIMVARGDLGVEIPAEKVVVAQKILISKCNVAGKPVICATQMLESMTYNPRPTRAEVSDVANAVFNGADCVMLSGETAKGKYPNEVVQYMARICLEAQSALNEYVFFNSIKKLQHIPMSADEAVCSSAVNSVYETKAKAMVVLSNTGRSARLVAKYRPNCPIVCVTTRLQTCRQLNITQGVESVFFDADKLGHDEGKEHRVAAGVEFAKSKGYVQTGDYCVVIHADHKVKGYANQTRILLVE
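0.1 nM LmPK, 0.5 mM PEP, 0.1 mM ADP; 50 mM imidazole pH 7.2, 7 mM MgCl2, 50 mM KCl; 1 h RT. Kinase-Glo luminescence readout, normalized to no-enzyme (full inhibition) and uninhibited wells.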
TbPYK inhibitor – T. brucei pyruvate kinase inhibition; TbPYK enzyme, Kinase-Glo Plus ATP luminescence, 45 min; Potency, µM (top dose mostly 76.8 µM), actives largely listed as inhibitors; 410,000 tested, 0.12% active; AID 624173; note: nearly all actives have a fitted effect of over 50% in size
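In this concentration-response screen, enzyme-free wells defined baseline while DMSO plates tracked drift. Each reaction combined TbPYK, substrate, compound and 130 uM ADP for 45 min at room temperature. Kinase-Glo Plus luminescence gave the signal.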
SARS PLP yeast – blocks SARS-CoV papain-like protease in a yeast assay; Potency, µM (top dose mostly 32.9 µM), usual class: activators; S. cerevisiae expressing SARS-CoV PLpro, growth rescue; AID 485353; 330,000 tested, 0.19% active; calls by dose curve; note: nearly all actives have a fitted effect of over 55% in size
Sm TGR inh – S. mansoni TGR enzyme inhibition; Q962Y6; purified TGR, DTNB reduction, TNB absorbance 405 nm; Potency, µM (doses to about 114 µM), hits mostly inhibitors; 360,000 tested, 3% active; note: nearly all actives have a fitted effect of over 60% in size
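TGR 20 nM + NADPH 100 uM (dispensed conc.), cpd preinc 15 min RT; start with NADPH (500 uM addition) then DTNB (15 mM addition). Kinetic TNB absorbance, 405 nm filter. Four-parameter Hill fit across titration.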
RE007 growth inh – less growth of the S. pombe RE007 Vpr strain; S. pombe RE007 Vpr strain, BacTiter-Glo ATP luminescence, 24 h; Potency, µM (titrated, usually from 92.2 µM), hits mostly inhibitors; 360,000 tested, 0.21% active; AID 651644; active = well fitted falling curve with a large enough effect; inconclusive = small, poorly fitted or top-dose-only effect; inactive = no such curve, though single readings can be large or run the other way; note: nearly all actives have a fitted effect of over 50% in size
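Fission yeast RE007 carrying one integrated HIV-1 vpr copy, seeded at OD 0.01 in PMG+AL medium with 23 nL pinned compound. Grown 24 h at 30 degrees; viability read by BacTiter-Glo luminescence after 5 min.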
Numbers stand for hits; . = inactive; ? = inconclusive; / = not tested or not shown; [ ] = remark or other dose. Most compounds without a hit are left out; they make up all but 3.3% or so of the library. Unless noted, calls come from the whole dose curve; as a rule, active = well fitted curve in the direction sought with a large enough effect; inconclusive = small, poorly fitted or top-dose-only effect, or another doubt; inactive = no such curve, though single readings can be large; an effect the other way counts as inactive or inconclusive.

SMILES | NS1 function inh | LmPK inhibitor | TbPYK inhibitor | SARS PLP yeast | Sm TGR inh | RE007 growth inh
CN(C)CCN1C(=O)C(=O)/C(=C(/O)c2ccc3c(c2)OCCO3)C1c1ccccn1 (stereo not drawn) | . | . | . | . | . | .
CCC1CO/C(=C(\C(Cl)=C(Cl)Cl)[N+](=O)[O-])N1 (stereo not drawn) | / | . | . | . | 8.9µM | .
O=C(O)/C=C/C(=O)c1ccc2c(c1)NC(=O)CO2 | / | . | ? | . | 1µM | .
CC(=O)c1ccc(N2CCN(S(=O)(=O)c3ccc4c(c3)CC(C)N4C(=O)C3CCC3)CC2)cc1 (stereo not drawn) | / | / | . | / | . | /
Cc1ccc(C)c(NC(=O)CSc2c3c(nc4ccc(Cl)cc24)CCCC3)c1 | / | / | . | / | . | /
COCc1cc(C)nc2c1C(=O)NC(c1ccc(F)cc1)N2Cc1ccccc1 (stereo not drawn) | / | / | . | / | . | /
COc1cccc(N2CCN(C(=O)c3ccc(C)c(NC(=O)c4nsc5ccccc45)c3)CC2)c1 | / | / | . | / | . | /
N#Cc1ccc(/C=C/C(=O)c2ccco2)cc1 | . | . | . | . | ? | 18µM
Cc1ccc(C(=O)NC(=S)Nc2c(C)ccc3nsnc23)cc1 | . | . | . | 12.6µM | ? | .
O=C(CN(Cc1ccco1)C(=O)c1ccccc1F)Nc1ccccc1C(F)(F)F | / | / | . | . | . | .
Cc1cc(NC(=O)CSc2nc3ccccc3[nH]2)no1 | . | . | . | . | . | .
CCOC(=O)c1nc(N2CCN(c3ccc(F)cc3)CC2)c2c(C)noc2n1 | / | / | . | / | . | /
CCC(=O)Nc1ccc(CC)cc1-c1nc2ccccc2n(CC(=O)Nc2cccc(Cl)c2)c1=O | / | / | . | / | . | /
COc1ccc2c(CNCCc3ccccc3)c(C(=O)O)n(Cc3cccc(F)c3)c2c1 | / | / | . | / | . | /
Cc1ccc(N2C(=O)CC(Sc3cccs3)C2=O)cc1 (stereo not drawn) | . | . | . | . | 7.1µM | ?
CCCNC(=O)COC(=O)/C=C/c1ccco1 | . | . | . | . | 45µM | .
CC(C)Oc1cccc(C(=O)NC(=S)Nc2ccc(N3CCN(C)CC3)cc2)c1 | . | . | . | . | 45µM | .
CC(C)c1nc(Cl)c(C#N)c2c1CSC(C)(C)C2 | . | . | . | . | . | .
Nc1c(/C=C2/C=CC(=O)C(O)=C2)c(=O)nc2sc(CC(=O)N3CCCC3)nn12 | . | . | . | . | . | .
O=S(=O)(NCCc1cn2ccsc2n1)c1ccc(Cl)cc1 | / | / | . | / | 35µM | /
O=C(O)c1ccc(C(=O)O)c(C(=O)Nc2ccc3c(c2)Cc2ccccc2-3)c1 | . | / | / | / | / | /
O=C(O)C(C(=O)O)P(=S)(S)c1ccccc1 (stereo not drawn) | . | / | / | / | / | /
COc1ccc(N2C(=O)CC(N3CCC(O)(c4cccc(C(F)(F)F)c4)CC3)C2=O)cc1 (stereo not drawn) | . | . | . | . | 40µM | 32µM
CCC(=O)NC(C)c1cc(Cl)c2cccnc2c1O (stereo not drawn) | / | / | . | . | . | /
Cc1cc(C)cc(NC(=S)NC(=O)C2CC2)c1 | . | . | . | . | 12.6µM | .
SMILES | NS1 function inh | LmPK inhibitor | TbPYK inhibitor | SARS PLP yeast | Sm TGR inh | RE007 growth inh
Cc1cc(C(=O)CCl)c(C)n1CCc1ccc(Cl)cc1 | . | . | . | . | 7.94µM | .
O=C1NC(=S)N(c2ccc(F)cc2)C(=O)/C1=C/c1ccco1 | ? | . | / | . | 32µM | /
COc1ccc(N=CC2=C(O)c3ccccc3C2=O)cc1 | . | 3.2µM | . | . | . | .
Cc1ccccc1NC(=O)CSc1nnc(-c2ccccc2)n1-c1ccccc1 | . | . | . | . | . | .
Nc1cccc(-c2nc3ccccc3s2)c1 | . | 14µM | . | . | . | ?
COc1ccc(-c2nc3ccccc3s2)cc1O | . | 16µM | . | . | . | ?
O=C(c1ccco1)N1CCN(c2ncnc3c2[nH]c2ccc(Cl)cc23)CC1 | 2.2µM | . | / | ? | 50µM | /
O=C(O)C1C2C=CC(O2)C1C(=O)Nc1ccc(S(=O)(=O)Nc2ccccc2)cc1 (stereo not drawn) | . | . | ? | . | 6.3µM | .
Clc1cc2c(c(CSC3=NCN(CC4CC4)CN3)c1)OCOC2 | . | / | / | / | / | /
COc1cc(/C=C/C(=O)OCC(=O)Nc2cc(S(=O)(=O)N(C)C)ccc2Cl)ccc1O | . | . | . | . | . | .
COc1ccccc1NC(=O)c1cnc(SCC(=O)N2CCCc3ccccc32)n(C)c1=O | / | / | . | / | . | /
Cc1ccc(-c2nnc(SCC(=O)NCCC(C)C)nc2-c2ccc(C)cc2)cc1 | / | / | .[15.4 µM] | / | . | /

Screens as filed in PubChem BioAssay.
